The values below come from PubChem BioAssay (Tox21).

The structures appear in SMILES notation. Inconclusive results are not listed. The source made the active and inactive calls. Calls come from the whole dose curve; as a rule, active = well fitted curve in the direction sought with a large enough effect in the repeat runs; inconclusive = weak or mixed curves; inactive = no such curve, though single readings can be large; an effect the other way counts as inactive or inconclusive.
% is set by controls: 0 for no effect and ±100 for the full control effect.

One experiment is described as follows: qHTS assay to identify small molecule antagonists of the retinoic acid receptor (RAR) signaling pathway (AID 1159552; note: nearly all actives have a fitted effect of over 50% in size). The following applies: C3RL4 RARE luciferase reporter, retinol-stimulated, 6 h; series mostly up to 92.4 µM; activity, negative = inhibition: at the top concentration. Put shortly: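 Cells of the C3RL4 line were seeded, incubated overnight, then dosed with compounds in DMSO followed immediately by retinol (1 uM final). Six hours later luciferase detection reagent went in; signal was measured after 30 min at RT.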
Turning to `Oc1ccc(Oc2ccccc2)cc1`, the “activity, negative = inhibition” value was -0.972% (inactive).

Turning to `CCCCCCCCCCCCCCCCCCCl`, the activity, negative = inhibition is -19.9% [at 8.39 µM] (inactive).

In the case of `CC(=O)Oc1cccc2c1C(=O)c1c(OC(C)=O)cc(C(=O)O)cc1C2=O`, the “activity, negative = inhibition” value was -5.25% [at 42.5 µM] (inactive).

Take `O=[N+]([O-])c1cccc(I)c1`: the “activity, negative = inhibition” value was -11% (inactive).

For the compound `CCCc1ccc(OC)cc1`, the “activity, negative = inhibition” value is 16.3% (inactive).

For the compound `O=C1c2ccccc2C(=O)c2c1ccc(O)c2O`, the “activity, negative = inhibition” value is 7.49% [at 42.5 µM] (inactive).

As to `CCC(C)C1N=C(C)C(C)S1` (stereo not drawn), the “activity, negative = inhibition” value is -1.18% (inactive).

`C/C(=C(\CCO)SS/C(CCO)=C(\C)N(C=O)Cc1cnc(C)nc1N)N(C=O)Cc1cnc(C)nc1N`: the “activity, negative = inhibition” value is 3.33% [at 42.5 µM] (inactive).

On to `CC(C)(Cc1c[nH]c2ccccc12)NCC(O)COc1ccccc1C#N` (stereo not drawn), for which the “activity, negative = inhibition” value is -19.8% [at 42.5 µM] (inactive).

Regarding `Clc1ccccc1-c1nc(-c2ccncc2)no1`, the “activity, negative = inhibition” value was 119% [at 42.5 µM] (inactive).

As to `CCCCCCCCS`, the “activity, negative = inhibition” value was -14.3% (inactive).

For the compound `CC(C)NC(=O)c1ccccc1N`, the “activity, negative = inhibition” value was 41.1% (inactive).

Take `O=[N+]([O-])c1ccccc1CCO`: the “activity, negative = inhibition” value was 60.9% (inactive).

For the compound `Cc1c(N=C=O)cccc1N=C=O`, the “activity, negative = inhibition” value is 43.4% (inactive).

With `CC(C)(C)N`, the “activity, negative = inhibition” value was 7.35% (inactive).

With `O=C(c1ccc(Cl)cc1)c1ccc(Cl)cc1`, the “activity, negative = inhibition” value is 34.9% (inactive).

Turning to `CC(C(=O)O)c1ccc(/C=C2\CCCCC2=O)cc1` (stereo not drawn), the “activity, negative = inhibition” value is 98.3% [at 42.5 µM] (inactive).

Turning to `CCC(C)CCCC(C)(C)O` (stereo not drawn), the “activity, negative = inhibition” value was 8.71% (inactive).

`COc1ccc(/C=C/S(=O)(=O)NC(=O)c2ccc(C)cc2Cl)cc1`: the “activity, negative = inhibition” value was 18.6% (inactive).

On to `Nc1ncnc2c1ncn2[C@@H]1O[C@H](CO)[C@@H](O)[C@H]1O`, for which the “activity, negative = inhibition” value was -0.0495% [at 42.5 µM] (inactive).

On to `CCC(C(=O)O)c1ccc(N2Cc3ccccc3C2=O)cc1` (stereo not drawn), for which the “activity, negative = inhibition” value was 143% [at 42.5 µM] (inactive).

With `CCCC(=O)OCc1ccccc1`, the “activity, negative = inhibition” value is 2.11% (inactive).

Consider `CCCC1CCCC(=O)O1` (stereo not drawn), for which the “activity, negative = inhibition” value is -14.5% (inactive).

With `CCCOC(C)=O`, the “activity, negative = inhibition” value is -9.82% (inactive).

On to `CCc1ccc2c(c1)C(=O)c1ccccc1C2=O`, for which the “activity, negative = inhibition” value is 131% (inactive).

Turning to `O=C(N[C@@H](Cc1ccccc1)[C@@H](O)C(=O)N1C[C@@H](O)[C@@H](O)C1)c1cc2cc(Cl)ccc2[nH]1`, the “activity, negative = inhibition” value is -4.75% (inactive).

On to `C/C=C1\[C@H]2C=C(C)C[C@]1(N)c1ccc(=O)[nH]c1C2`, for which the “activity, negative = inhibition” value was 4.58% [at 42.5 µM] (inactive).

For the compound `O=C(Nc1ccc2c(c1)Cc1ccccc1-2)C(F)(F)F`, the “activity, negative = inhibition” value is 91.9% (inactive).

Consider `O=C1C=CCCC1`, for which the “activity, negative = inhibition” value is -16.2% (inactive).

Regarding `CCCc1nc(C)c2c(=O)[nH]c(-c3cc(S(=O)(=O)N4CCN(CC)CC4)ccc3OCC)nn12`, the “activity, negative = inhibition” value is -0.0805% [at 42.5 µM] (inactive).

For the compound `CS(C)=O`, the “activity, negative = inhibition” value was 97.8% (inactive).

Turning to `CCOC(OCC)OCC`, the “activity, negative = inhibition” value was -3.08% (inactive).

With `CCCN(C1CCN(C(=O)C2CCNCC2)CC1)[C@@H]1CCc2ccc(OC)cc2C1`, the “activity, negative = inhibition” value was -0.952% (inactive).

In the case of `Cc1c(Cl)cccc1[N+](=O)[O-]`, the “activity, negative = inhibition” value was 0.58% (inactive).

In the case of `CC(C)=CCCC(C)C=O` (stereo not drawn), the “activity, negative = inhibition” value is 10.2% (inactive).

For `CCN(CC)CC(=O)OCC(=O)[C@@]1(O)CC[C@H]2[C@@H]3CCC4=CC(=O)CC[C@]4(C)[C@H]3[C@@H](O)C[C@@]21C`, the “activity, negative = inhibition” value was -12.3% [at 42.5 µM] (inactive).

Regarding `CC(CN=Cc1ccccc1O)N=Cc1ccccc1O` (stereo not drawn), the “activity, negative = inhibition” value is 80.7% (inactive).

As for `CCC1=C(C)CN(C(=O)NCCc2ccc(S(=O)(=O)NC(=O)NC3CCC(C)CC3)cc2)C1=O` (stereo not drawn), the “activity, negative = inhibition” value was 16.3% [at 42.5 µM] (inactive).

Take `O=C(O)c1cc(C(=O)O)cc([N+](=O)[O-])c1`: the “activity, negative = inhibition” value was -1% (inactive).

A further experiment is described as follows: qHTS assay to identify small molecule agonists of the retinoic acid receptor (RAR) signaling pathway (AID 1159553). Note: potency is the fitted concentration of half-maximal effect. The following applies: C3RL4 RARE luciferase reporter, agonist, 6 h; series mostly up to 73.3 µM; activation: at the top concentration. Put shortly: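 RARE-luc C3RL4 cells; overnight attachment 37 C/5% CO2; compound (DMSO) 6 hr; luciferase reagent, 30 min RT; luminescence read-out.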
`Oc1ccc(Oc2ccccc2)cc1`: the “activation” value is -0.377% (inactive).

Consider `CCCCCCCCCCCCCCCCCCCl`, for which the activation is -0.984% [at 8.36 µM] (inactive).

`CC(=O)Oc1cccc2c1C(=O)c1c(OC(C)=O)cc(C(=O)O)cc1C2=O`: the “activation” value was -1.78% (inactive).

As to `O=[N+]([O-])c1cccc(I)c1`, the “activation” value was -0.788% (inactive).

`CCCc1ccc(OC)cc1`: the “activation” value is 1.9% [at 94.8 µM] (inactive).

Regarding `O=C1c2ccccc2C(=O)c2c1ccc(O)c2O`, the “activation” value is 1.88% (inactive).

As to `CCC(C)C1N=C(C)C(C)S1` (stereo not drawn), the “activation” value is 0.0931% (inactive).

In the case of `C/C(=C(\CCO)SS/C(CCO)=C(\C)N(C=O)Cc1cnc(C)nc1N)N(C=O)Cc1cnc(C)nc1N`, the “activation” value was 0.324% (inactive).

On to `CC(C)(Cc1c[nH]c2ccccc12)NCC(O)COc1ccccc1C#N` (stereo not drawn), for which the “activation” value was -1.74% (inactive).

Regarding `Clc1ccccc1-c1nc(-c2ccncc2)no1`, the Potency is 2.11 µM (active).

With `CCCCCCCCS`, the “activation” value was 0.748% [at 94.8 µM] (inactive).

With `CC(C)NC(=O)c1ccccc1N`, the “activation” value is 1.17% (inactive).

As to `O=[N+]([O-])c1ccccc1CCO`, the “activation” value was -0.433% [at 94.8 µM] (inactive).

Regarding `Cc1c(N=C=O)cccc1N=C=O`, the “activation” value was 0.0109% [at 94.8 µM] (inactive).

Take `CC(C)(C)N`: the “activation” value is 0.871% (inactive).

Regarding `O=C(c1ccc(Cl)cc1)c1ccc(Cl)cc1`, the “activation” value was 7.04% (inactive).

For the compound `CC(C(=O)O)c1ccc(/C=C2\CCCCC2=O)cc1` (stereo not drawn), the Potency was 15 µM (active).

Turning to `CCC(C)CCCC(C)(C)O` (stereo not drawn), the “activation” value was -2.46% (inactive).

For `COc1ccc(/C=C/S(=O)(=O)NC(=O)c2ccc(C)cc2Cl)cc1`, the “activation” value is 4.92% (inactive).

`Nc1ncnc2c1ncn2[C@@H]1O[C@H](CO)[C@@H](O)[C@H]1O`: the “activation” value is -0.225% (inactive).

Take `CCC(C(=O)O)c1ccc(N2Cc3ccccc3C2=O)cc1` (stereo not drawn): the Potency is 3.76 µM (active).

Consider `CCCC(=O)OCc1ccccc1`, for which the “activation” value was 1.34% (inactive).

On to `CCCC1CCCC(=O)O1` (stereo not drawn), for which the “activation” value is 18.8% (inactive).

Consider `CCCOC(C)=O`, for which the “activation” value was -0.248% (inactive).

Turning to `CCc1ccc2c(c1)C(=O)c1ccccc1C2=O`, the Potency was 1.72 µM (active).

With `O=C(N[C@@H](Cc1ccccc1)[C@@H](O)C(=O)N1C[C@@H](O)[C@@H](O)C1)c1cc2cc(Cl)ccc2[nH]1`, the “activation” value was -8.62% (inactive).

As for `C/C=C1\[C@H]2C=C(C)C[C@]1(N)c1ccc(=O)[nH]c1C2`, the “activation” value is 1.99% (inactive).

As to `O=C(Nc1ccc2c(c1)Cc1ccccc1-2)C(F)(F)F`, the Potency was 6.86 µM (active).

As for `O=C1C=CCCC1`, the “activation” value is 0.219% [at 94.8 µM] (inactive).

Turning to `CCCc1nc(C)c2c(=O)[nH]c(-c3cc(S(=O)(=O)N4CCN(CC)CC4)ccc3OCC)nn12`, the “activation” value was -1.25% (inactive).

Regarding `CS(C)=O`, the “activation” value is 0.0094% (inactive).

As for `CCOC(OCC)OCC`, the “activation” value was -0.469% (inactive).

On to `CCCN(C1CCN(C(=O)C2CCNCC2)CC1)[C@@H]1CCc2ccc(OC)cc2C1`, for which the “activation” value was 5.89% (inactive).

`Cc1c(Cl)cccc1[N+](=O)[O-]`: the “activation” value is 0.492% (inactive).

Take `CC(C)=CCCC(C)C=O` (stereo not drawn): the “activation” value was 0.567% (inactive).

For the compound `CCN(CC)CC(=O)OCC(=O)[C@@]1(O)CC[C@H]2[C@@H]3CCC4=CC(=O)CC[C@]4(C)[C@H]3[C@@H](O)C[C@@]21C`, the “activation” value is -4.01% (inactive).

For `CC(CN=Cc1ccccc1O)N=Cc1ccccc1O` (stereo not drawn), the “activation” value is 3.67% (inactive).

For the compound `CCC1=C(C)CN(C(=O)NCCc2ccc(S(=O)(=O)NC(=O)NC3CCC(C)CC3)cc2)C1=O` (stereo not drawn), the “activation” value was 2.55% (inactive).

As for `O=C(O)c1cc(C(=O)O)cc([N+](=O)[O-])c1`, the “activation” value is 0.385% (inactive).
